# In PubChem BioAssay:
# Values joined by “and” are separate entries in the source; they are usually repeats but may differ in a detail not shown here. Equal values may be shown once. Active and inactive are the calls of the source.
# Legend:
# Albumin (Bos taurus) = Albumin (Bos taurus) (UniProt P02769); test: compounds binding labelled BSA control protein – biochemical, small-molecule microarray, Alexa647 label, 635/667 nm fluorescence, artefact control for SMM control protein annotation, profiling panel (AID 1118); conditions: BSA-A647 binding, fluorescence 635 nm, higher = more signal;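 note: score merges 667 nm emission intensity and signal-to-noise per printed compound spot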
# Chain of Albumin (Bos taurus) (P02769 whole entry, looked up): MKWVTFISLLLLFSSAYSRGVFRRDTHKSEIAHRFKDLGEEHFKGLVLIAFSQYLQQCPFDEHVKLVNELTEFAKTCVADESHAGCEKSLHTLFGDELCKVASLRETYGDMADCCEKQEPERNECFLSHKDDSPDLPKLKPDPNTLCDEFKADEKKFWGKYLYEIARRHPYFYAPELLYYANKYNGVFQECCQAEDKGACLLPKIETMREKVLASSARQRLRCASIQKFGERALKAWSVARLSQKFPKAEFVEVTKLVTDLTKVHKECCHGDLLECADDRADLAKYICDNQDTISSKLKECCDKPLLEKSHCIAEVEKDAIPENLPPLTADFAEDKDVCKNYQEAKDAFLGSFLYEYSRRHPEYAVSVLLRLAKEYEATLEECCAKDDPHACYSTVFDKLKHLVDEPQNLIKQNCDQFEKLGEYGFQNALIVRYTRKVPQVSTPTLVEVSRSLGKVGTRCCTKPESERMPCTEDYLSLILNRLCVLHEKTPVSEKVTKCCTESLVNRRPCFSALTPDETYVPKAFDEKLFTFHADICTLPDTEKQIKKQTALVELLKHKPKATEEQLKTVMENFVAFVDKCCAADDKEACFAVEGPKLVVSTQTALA
# [1] = probe aXIP binding to arrayed compounds – biochemical, NeuroSMM set, 635/667 nm fluorescence, primary screen (AID 1119); conditions: small-molecule microarray, higher = more signal, called active from +8 up or from −8 down;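 note: probe is the protein aXip251-270 applied at 1 µg/mL to compound-printed slides; binding of probe to printed compounds measured as 667 nm fluorescence plus signal to noise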
# [2] = probe aNOTCH3 binding on compound microarray – biochemical, small-molecule microarray, 635/667 nm fluorescence, primary screen (AID 1120); conditions: higher = more signal;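 note: probe is a biotin-tagged antibody raised against NOTCH3 rather than NOTCH3 protein; score merges spot fluorescence near 667 nm with spot signal to noise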
# [3] = probe aNOTCH2 binding on compound microarray – biochemical, small-molecule microarray, 635/667 nm fluorescence, primary screen (AID 1121); conditions: higher = more signal;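 note: score merges feature fluorescence read at 667 nm with its signal to noise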
# [4] = molecular target: Carbonic anhydrase 2 (Homo sapiens) (UniProt P00918); test: compounds binding carbonic anhydrase 2 – biochemical, small-molecule microarray, Alexa647-labelled CAII, profiling panel (AID 1122); conditions: CAII-A647 binding fluorescence, higher = more signal
# [5] = COS7 lysate on small-molecule microarray, probe aHis, 635 nm (AID 1123); conditions: COS7 cell lysate, fluorescence, higher = more signal;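 note: z-score combines 667nm fluorescence intensity with signal-to-noise per printed compound spot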
# [6] = probe aLAP1 signal on lysate-treated microarray – cell lysate, small-molecule microarray, COS7 lysate, primary screen (AID 1124); conditions: probe aLAP1, fluorescence, higher = more signal;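 note: lysate comes from COS7 cells expressing LAP1 and is applied at 0.3 µg/mL; score merges spot fluorescence near 667 nm with signal-to-noise over triplicate slides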
# Sam68 (KHDRBS1) = test: compounds binding KHDRBS1 protein – biochemical, small-molecule microarray, 635 nm fluorescence, primary screen (AID 1125); conditions: higher = more signal;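 note: score merges 667 nm channel intensity with signal to noise over triplicate slides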
# [7] = system: Chordin-like protein 2 (CHRDL2); test: compounds binding chordin-like 2 – biochemical, small-molecule microarray, 635 nm fluorescence, primary screen (AID 1126); conditions: fluorescence 635 nm, higher = more signal;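 note: printed compound slides probed with Chrdl2 protein at 4 µg/mL for 1 h at 4 C; score merges 667 nm emission intensity with signal to noise over three replicate slides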
# [8] = molecular target: Concanavalin-A (Canavalia ensiformis) (UniProt P02866); test: compounds binding concanavalin A lectin – biochemical, small-molecule microarray, Alexa647 label, 635 nm, artefact control for SMM control protein annotation, primary screen (AID 1127); conditions: ConA-A647 binding fluorescence, higher = more signal;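 note: z combines 667 nm emission intensity with signal-to-noise across three replicate slides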
# Chain of Concanavalin-A (Canavalia ensiformis) (P02866 whole entry, looked up): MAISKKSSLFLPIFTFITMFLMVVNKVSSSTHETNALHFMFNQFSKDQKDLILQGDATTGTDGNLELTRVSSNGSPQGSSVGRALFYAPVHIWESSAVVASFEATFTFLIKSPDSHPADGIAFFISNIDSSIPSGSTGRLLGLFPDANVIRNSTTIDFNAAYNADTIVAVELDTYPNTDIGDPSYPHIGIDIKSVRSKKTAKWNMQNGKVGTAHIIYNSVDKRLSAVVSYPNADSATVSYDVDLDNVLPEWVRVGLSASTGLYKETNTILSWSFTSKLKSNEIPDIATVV
# [9] = compounds binding Alexa647 anti-His antibody – biochemical, small-molecule microarray, 635 nm fluorescence, artefact control for SMM control protein annotation, primary screen (AID 1128); conditions: higher = more signal;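 note: score merges feature fluorescence with signal-to-noise for each printed compound spot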
# [10] = system: Human papillomavirus type 1a E7 protein (residues 1-88); test: HPV1a E7 small-molecule binders, primary screen, biochemical, small-molecule microarray, residues 1-88, 635 nm (AID 1129); conditions: small-molecule microarray binding, fluorescence 635 nm; higher = more signal
# [11] = molecular target: Focal adhesion kinase 1 (Homo sapiens) (UniProt Q05397); test: PTK2 protein binding on printed compound slides – biochemical, small-molecule microarray, 635/667 nm fluorescence, BSA, DTT, primary screen (AID 1130); conditions: 635 nm fluorescence, higher = more signal;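 note: composite of spot emission at 667 nm and signal to noise over triplicate slides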
# Chain of Focal adhesion kinase 1 (Homo sapiens) (Q05397 whole entry, looked up): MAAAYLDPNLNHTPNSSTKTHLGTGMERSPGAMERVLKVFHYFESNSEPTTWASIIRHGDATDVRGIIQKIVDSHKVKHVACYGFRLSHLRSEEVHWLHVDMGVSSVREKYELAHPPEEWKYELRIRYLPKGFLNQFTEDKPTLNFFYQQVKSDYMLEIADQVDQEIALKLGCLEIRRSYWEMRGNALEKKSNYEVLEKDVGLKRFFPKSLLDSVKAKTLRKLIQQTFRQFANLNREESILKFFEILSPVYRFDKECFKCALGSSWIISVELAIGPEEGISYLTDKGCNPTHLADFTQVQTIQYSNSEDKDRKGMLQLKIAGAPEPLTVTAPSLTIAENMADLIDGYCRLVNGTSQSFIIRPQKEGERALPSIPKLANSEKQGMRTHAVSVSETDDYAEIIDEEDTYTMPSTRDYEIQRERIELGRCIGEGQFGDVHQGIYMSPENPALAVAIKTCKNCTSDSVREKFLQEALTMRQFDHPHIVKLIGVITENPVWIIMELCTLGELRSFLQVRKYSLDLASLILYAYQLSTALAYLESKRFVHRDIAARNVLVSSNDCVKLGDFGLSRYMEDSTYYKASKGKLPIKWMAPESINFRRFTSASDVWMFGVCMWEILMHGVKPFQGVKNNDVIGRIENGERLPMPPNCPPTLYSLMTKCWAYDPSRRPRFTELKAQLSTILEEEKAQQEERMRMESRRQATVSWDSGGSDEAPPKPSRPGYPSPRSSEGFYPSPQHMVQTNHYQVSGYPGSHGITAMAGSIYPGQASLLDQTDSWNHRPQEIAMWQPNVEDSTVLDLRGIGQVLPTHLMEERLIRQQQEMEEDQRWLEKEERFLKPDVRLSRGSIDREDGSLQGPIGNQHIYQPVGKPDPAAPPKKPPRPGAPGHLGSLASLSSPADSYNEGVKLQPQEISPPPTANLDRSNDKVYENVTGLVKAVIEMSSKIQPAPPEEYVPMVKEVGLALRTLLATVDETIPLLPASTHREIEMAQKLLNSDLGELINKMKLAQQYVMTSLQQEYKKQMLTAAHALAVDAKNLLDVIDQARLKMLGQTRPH
# [12] = system: Fibrinogen (Alexa647-labelled); test: Alexa647-fibrinogen binding to printed small molecules – biochemical, small-molecule microarray, 635/667 nm fluorescence, artefact control for SMM control-protein annotation, profiling panel (AID 1131); conditions: fibrinogen-A647 binding fluorescence, higher = more signal;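 note: z-score merges 667 nm fluorescence with per-spot signal-to-noise over triplicate slides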
# [13] = molecular target: Follistatin (Homo sapiens) (UniProt P19883); test: FST protein binding to printed compounds – biochemical, small-molecule microarray, 635/667 nm fluorescence, primary screen (AID 1132); conditions: 635 nm fluorescence, higher = more signal
# Chain of Follistatin (Homo sapiens) (P19883 whole entry, looked up): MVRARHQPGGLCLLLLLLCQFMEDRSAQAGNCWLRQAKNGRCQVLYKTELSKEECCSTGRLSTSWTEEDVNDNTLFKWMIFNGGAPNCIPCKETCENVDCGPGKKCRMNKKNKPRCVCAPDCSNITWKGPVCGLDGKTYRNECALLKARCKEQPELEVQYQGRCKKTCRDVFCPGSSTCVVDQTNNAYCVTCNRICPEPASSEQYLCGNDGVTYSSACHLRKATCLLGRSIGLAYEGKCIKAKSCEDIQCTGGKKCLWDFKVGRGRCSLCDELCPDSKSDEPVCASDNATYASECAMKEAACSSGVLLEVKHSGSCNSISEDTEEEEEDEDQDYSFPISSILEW
# [14] = molecular target: Fibroblast growth factor 2 (Homo sapiens) (UniProt P09038); test: basic fibroblast growth factor binding to printed compounds – biochemical, small-molecule microarray, 635/667 nm fluorescence, primary screen (AID 1133); conditions: FGF2, fluorescence 635/667, higher = more signal
# Chain of Fibroblast growth factor 2 (Homo sapiens) (P09038 whole entry, looked up): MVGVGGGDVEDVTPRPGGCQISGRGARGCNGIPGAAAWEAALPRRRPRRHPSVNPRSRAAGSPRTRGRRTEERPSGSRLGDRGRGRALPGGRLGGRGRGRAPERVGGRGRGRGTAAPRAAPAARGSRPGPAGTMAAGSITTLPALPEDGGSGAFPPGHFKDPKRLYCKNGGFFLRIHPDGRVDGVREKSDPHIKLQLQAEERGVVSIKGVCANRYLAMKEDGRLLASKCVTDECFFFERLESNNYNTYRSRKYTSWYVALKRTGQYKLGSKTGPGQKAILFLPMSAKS
# [15] = JC-1 mitochondrial potential readout, lung cancer cells – cell-based, A549, JC-1 fluorescence, basal, 24 h, 100 nL, profiling panel (AID 1138); conditions: higher = more signal;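 note: A549 lung adenocarcinoma cells under basal conditions with no added stimulus; test concentration not given here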
# Lefty1 = Lefty1 protein binding to printed compounds – biochemical, small-molecule microarray, 635/667 nm fluorescence, primary screen (AID 1139); conditions: fluorescence 635/667, higher = more signal
# [16] = system: wheat germ agglutinin (Triticum aestivum), Alexa647-labelled; test: Alexa647-WGA lectin binding to printed small molecules – biochemical, small-molecule microarray, 635/667 nm fluorescence, artefact control for SMM control-protein annotation, profiling panel (AID 1140); conditions: WGA-A647 binding, 635 nm fluorescence, higher = more signal;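 note: score merges 667 nm feature emission with signal to noise over triplicate slides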
# [17] = molecular target: Luciferin 4-monooxygenase (Photinus pyralis) (UniProt P08659); test: inhibition of purified Photinus pyralis luciferase – biochemical, luminescence, purified enzyme, 2006 set, primary screen (AID 1141); conditions: purified firefly luciferase, SteadyGlo luminescence, 30 min; higher = more signal, called active from +8 up or from −8 down;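 note: cell-free assay with purified firefly luciferase at 100 ng per well in PBS; test concentration not given here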
# Chain of Luciferin 4-monooxygenase (Photinus pyralis) (P08659 whole entry, looked up): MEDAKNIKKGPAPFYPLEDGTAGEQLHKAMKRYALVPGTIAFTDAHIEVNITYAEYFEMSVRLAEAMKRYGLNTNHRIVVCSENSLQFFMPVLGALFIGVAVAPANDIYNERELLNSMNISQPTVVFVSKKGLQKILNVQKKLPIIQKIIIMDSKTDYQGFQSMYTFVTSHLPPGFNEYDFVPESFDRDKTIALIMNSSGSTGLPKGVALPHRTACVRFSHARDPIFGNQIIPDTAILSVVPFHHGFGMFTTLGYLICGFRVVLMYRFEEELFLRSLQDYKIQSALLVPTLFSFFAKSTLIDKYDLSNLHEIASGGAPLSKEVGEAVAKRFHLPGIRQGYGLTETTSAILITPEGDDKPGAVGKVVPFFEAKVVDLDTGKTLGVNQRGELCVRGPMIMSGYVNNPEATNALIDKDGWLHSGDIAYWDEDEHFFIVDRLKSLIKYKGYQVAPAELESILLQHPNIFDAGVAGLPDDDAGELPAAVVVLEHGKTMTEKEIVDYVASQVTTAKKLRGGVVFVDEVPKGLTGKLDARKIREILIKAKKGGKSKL
Structure (SMILES),composite z-score (Albumin (Bos taurus)),composite Z-score [1],composite z-score [2],composite z-score [3],composite z-score [4],composite z-score [5],composite z-score [6],composite z-score (Sam68 (KHDRBS1)),composite z-score [7],composite z-score [8],composite z-score [9],composite z-score [10],composite z-score [11],composite z-score [12],composite z-score [13],composite z-score [14],z-score [15],composite z-score (Lefty1),composite z-score [16],z-score [17]
CCOC(=O)C[C@H]1[C@H](OC(=O)c2ccccc2-c2ccccc2)[C@@H](NC(=O)Cc2ccc(OC)cc2)c2cc(OCCCO)ccc2N1C(=O)Cc1ccc(OC)cc1,0.56 and -0.0815,0.376 (inactive) and -0.265 (inactive),0.23 and 0.0762,0.0922 and -0.189,0.285 and -0.324,0.324 and 0.46,0.621 and -0.153,0.821 and -0.28,-0.362 and -0.24,0.712 and -1.55,-0.109 and -0.161,0.8 and -0.925,0.14 and -0.217,0.325 and 0.237,0.214 and -0.173,-0.0463 and -0.423,1.91 and 0.598,0.517 and -0.0509,0.484 and -0.261,-1 (inactive) and 0.591 (inactive)
Cc1cc2c(nc1C)CCCN2CC(C)ON=C[C@@H](C)[C@H](OCc1ccccc1)C(C)C (stereo not given in full),-0.69,0.339 (inactive),0.0642,-0.0596,-0.345,0.0869,-0.442,-1.3,0.173,-0.804,-0.265,-1.26,0.252,-0.709,0.141,-0.0657,-0.7,0.254,-0.911,0.765 (inactive)
C=CCN(C(=O)C(c1cccs1)N(C(=O)/C=C\C(=O)O)c1c(Cl)cccc1CO)c1ccc(OC)cc1 (stereo not given),-0.464 and -0.473,-0.244 (inactive) and 0.222 (inactive),-0.374 and -0.246,-0.179 and -0.127,0.819 and 0.837,1.8 and 0.329,0.78 and 0.281,-0.818 and -0.2,-4.02 and -0.896,-0.772 and -1.14,-1.78 and -1.48,-1.15 and -0.74,-0.93 and -0.641,-1.13 and -0.594,-2.61 and -1.19,-2.55 and -1.44,1.26 and 1.98,-2.98 and -2.04,-0.55 and 0.213,-1.47 (inactive) and -1.26 (inactive)
C=C[C@@H](C)[C@@H](O)c1ccc(OCCO)cc1,-0.342 and 0.259,0.142 (inactive) and -0.0636 (inactive),-0.701 and -0.608,-0.153 and -0.199,0.8 and 0.731,-0.217 and -0.451,-0.262 and -0.524,-0.97 and -0.832,-3.22 and -2.09,-1.86 and -0.87,-0.641 and -0.244,-0.66 and -0.875,-0.467 and -1.08,-1.87 and -1.43,-1.14 and -0.506,-2.62 and -0.83,-0.0607 and 0.803,-1.33 and -1.19,-0.616 and -0.2,-5.97 (inactive) and -7.19 (inactive)
CCOC(=O)NN=C1C[C@@H](O)[C@@H](O)[C@@H]2[C@@H]3C(=O)N(Cc4ccccc4)C(=O)[C@@H]3CC[C@@H]12,-0.0904,0.182 (inactive),-0.166,-0.135,-0.0916,-0.381,0.0195,0.254,0.772,0.42,0.82,0.561,-0.118,0.669,0.408,0.371,-0.222,0.665,0.0775,0.66 (inactive)
C=CCN(CCCCC)C(=O)C1N(CCOCCO)C(=O)C2C(C(=O)O)C3C=CC21O3 (stereo not given),0.92 and -1.47,2.54 (inactive) and -0.487 (inactive),-0.496 and -0.461,-0.195 and -0.189,0.853 and 0.794,-0.568 and 0.294,-0.615 and 1.6,-3.26 and -1,-2.12 and -3.36,-1.88 and -1.67,-0.749 and -1.54,-1.08 and -0.838,-0.527 and -1.09,-1.97 and -0.97,-0.98 and -2.75,-2.29 and -2.04,0.586 and -0.536,-1.41 and -1.91,-1.19 and -2.06,0.171 (inactive) and 0.472 (inactive)
C=C(C)C(=O)OC[C@@H]1CN2[C@@H](CC[C@@H](C)[C@@H]2c2ccc(Br)cc2)C(=O)O1,0.635,-0.0665 (inactive),-0.127,-0.153,0.195,0.774,0.937,1.16,0.426,0.363,-0.0452,0.818,0.213,0.762,0.55,0.854,1.77,0.966,0.146,-0.721 (inactive)
CC(CO)N1C(=O)[C@@H]2C3C(=O)OCCC=C[C@H]3OC23C=CCN(CCN2CCOCC2)C(=O)[C@@H]13 (stereo not given in full),0.417 and -0.264,0.102 (inactive) and -0.135 (inactive),-0.225 and 0.604,-0.113 and -0.147,0.819 and 0.787,-0.144 and 2.41,-0.657 and 0.721,-0.495 and 1.14,-0.184 and -0.565,0.116 and 0.686,1.29 and 1.37,-0.795 and -0.0944,0.0101 and 1.02,-0.288 and 0.15,0.319 and -0.0336,-0.454 and -1.45,-0.0837 and -0.32,0.373 and 0.526,-0.0856 and 0.329,-0.272 (inactive) and -0.263 (inactive)
C=CC[C@@H](O)c1ccc(O)c2ccccc12,-0.0028 and -0.264,1.21 (inactive) and -0.181 (inactive),0.347 and 0.0296,-0.0523 and -0.153,0.524 and 0.379,1.18 and 1.3,0.207 and -0.0872,1.04 and 1.08,1.38 and 1.23,0.89 and 0.565,1.02 and 1.68,0.647 and 1.11,-0.618 and 0.11,0.353 and 0.0525,1.38 and 1.39,1.48 and 1.7,0.388 and -0.59,1.4 and 1.06,0.175 and 0.379,-2.65 (inactive) and -2.18 (inactive)
CC(C)N1CC=CC23O[C@@H]4C=CCCOC(=O)C4[C@H]2C(=O)N(C(C)CO)[C@@H]3C1=O (stereo not given in full),-0.579 and 0.131,0.238 (inactive) and 0.848 (inactive),-0.222 and -0.215,0.502 and -0.221,0.958 and 0.808,1.24 and -0.13,0.866 and -0.361,0.967 and -0.516,-2.61 and -1.23,0.0938 and -1.42,0.412 and -0.876,-0.149 and -1.45,-0.214 and -0.327,-0.367 and -0.617,-1.72 and -1.22,-1.55 and -0.107,0.615 and 0.4,-0.674 and -1.22,-0.759 and -1.45,-0.509 (inactive) and -0.916 (inactive)
